For some of these results: Potency and affinity values are given separately.
Legend:
Parameters in all cases: scale not given: direction of the effect not stated beside the values
[1] = target: Protein translocase subunit SecA (Escherichia coli (strain K12)) (UniProt P10408); assay: Assay to Identify E. coli SecA ATPase Inhibitors; assay type: functional; details: 30 µM
[2] = target: T1, Ubiquitin-activating enzyme e1, putative (Leishmania donovani (strain BPK282A1)) (UniProt E9BSI1); assay: Leishmania donovani Ubiquitin Activating Enzyme (LdE1); assay type: functional; details: 30 µM
T1 sequence (whole entry): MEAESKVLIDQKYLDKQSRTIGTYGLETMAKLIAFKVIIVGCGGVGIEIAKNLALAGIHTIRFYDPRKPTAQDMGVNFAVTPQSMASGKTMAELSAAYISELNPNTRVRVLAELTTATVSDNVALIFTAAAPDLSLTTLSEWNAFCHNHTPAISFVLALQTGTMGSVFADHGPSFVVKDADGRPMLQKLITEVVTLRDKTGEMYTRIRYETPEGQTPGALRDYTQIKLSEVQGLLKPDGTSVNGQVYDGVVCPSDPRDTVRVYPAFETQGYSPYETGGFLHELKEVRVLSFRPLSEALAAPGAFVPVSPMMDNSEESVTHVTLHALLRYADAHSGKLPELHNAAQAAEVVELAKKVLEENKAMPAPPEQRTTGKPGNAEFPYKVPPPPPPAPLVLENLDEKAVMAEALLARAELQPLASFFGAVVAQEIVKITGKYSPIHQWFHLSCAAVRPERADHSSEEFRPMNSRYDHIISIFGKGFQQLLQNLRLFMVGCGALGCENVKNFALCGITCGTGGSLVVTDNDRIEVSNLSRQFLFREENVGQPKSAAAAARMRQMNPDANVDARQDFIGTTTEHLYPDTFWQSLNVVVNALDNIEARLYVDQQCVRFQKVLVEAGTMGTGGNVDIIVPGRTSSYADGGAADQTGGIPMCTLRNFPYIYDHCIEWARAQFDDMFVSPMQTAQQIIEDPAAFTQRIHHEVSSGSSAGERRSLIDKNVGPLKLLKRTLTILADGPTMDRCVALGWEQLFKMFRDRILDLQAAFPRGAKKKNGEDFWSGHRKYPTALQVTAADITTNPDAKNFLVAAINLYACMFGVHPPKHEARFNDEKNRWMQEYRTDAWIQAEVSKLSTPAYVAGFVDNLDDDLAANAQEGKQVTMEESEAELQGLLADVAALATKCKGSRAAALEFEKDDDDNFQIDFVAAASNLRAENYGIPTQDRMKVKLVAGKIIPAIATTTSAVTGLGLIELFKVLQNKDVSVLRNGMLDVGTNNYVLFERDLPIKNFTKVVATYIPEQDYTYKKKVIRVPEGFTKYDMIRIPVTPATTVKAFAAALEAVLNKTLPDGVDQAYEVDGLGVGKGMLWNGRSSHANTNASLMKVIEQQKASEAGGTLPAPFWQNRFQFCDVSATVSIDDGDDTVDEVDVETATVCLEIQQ

[3] = target: AMP-activated protein kinase, AMPK (Homo sapiens) (UniProt P54646+O43741+P54619+Q9UGJ0+Q9Y478+Q13131+Q9UGI9); assay: AMP-dependent Kinase enzyme assay. An in vitro enzyme assay that detects ADP turnover that is directly proportional to AMPK activity. This uses naive AMPK that is activated during the assay with MK-8722; assay type: functional; details: 30 µM
[4] = target: Sialic acid-binding Ig-like lectin 9 (Homo sapiens) (UniProt Q9Y336); assay: Hs-Siglec9 ALPHAscreen SOP 20170721; details: 10 µM
Sequence of Sialic acid-binding Ig-like lectin 9 (Homo sapiens) (Q9Y336 whole entry): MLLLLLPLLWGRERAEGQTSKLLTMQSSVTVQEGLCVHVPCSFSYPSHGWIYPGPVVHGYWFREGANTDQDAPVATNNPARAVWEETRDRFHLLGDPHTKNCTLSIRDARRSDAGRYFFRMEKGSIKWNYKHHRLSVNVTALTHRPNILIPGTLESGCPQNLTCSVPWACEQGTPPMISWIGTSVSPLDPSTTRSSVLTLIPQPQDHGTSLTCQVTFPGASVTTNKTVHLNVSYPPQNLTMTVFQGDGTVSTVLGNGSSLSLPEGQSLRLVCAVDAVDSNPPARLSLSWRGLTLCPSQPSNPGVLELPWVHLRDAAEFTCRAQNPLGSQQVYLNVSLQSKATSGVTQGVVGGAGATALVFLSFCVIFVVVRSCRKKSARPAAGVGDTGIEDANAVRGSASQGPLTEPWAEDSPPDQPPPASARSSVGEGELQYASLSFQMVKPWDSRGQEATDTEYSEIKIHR

[5] = tested on: Trypanosoma cruzi; assay: Trypanosoma cruzi phosphomannomutase and mannose-1-phosphate guanylyltransferase assay; assay type: functional; details: 10 µM
[6] = target: T2, Arginase-2, mitochondrial (Homo sapiens) (UniProt P78540); assay: in vitro enzyme assay to detect the production of urea directly proportional to the activity of Arginase II; assay type: functional; details: 33.3 µM; also: in the data most compounds retested in dose-response had high values
T2 sequence (whole entry): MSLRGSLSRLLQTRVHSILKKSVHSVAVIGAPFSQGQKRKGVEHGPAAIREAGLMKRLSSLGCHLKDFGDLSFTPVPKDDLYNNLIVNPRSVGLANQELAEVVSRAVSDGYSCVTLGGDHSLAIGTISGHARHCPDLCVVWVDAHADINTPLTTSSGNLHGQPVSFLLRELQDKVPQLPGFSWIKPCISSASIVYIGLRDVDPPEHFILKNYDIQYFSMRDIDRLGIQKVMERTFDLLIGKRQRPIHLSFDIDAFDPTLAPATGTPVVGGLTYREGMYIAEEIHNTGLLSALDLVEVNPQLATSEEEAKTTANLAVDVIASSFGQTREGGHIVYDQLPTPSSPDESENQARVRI

[7] = target: T3, Proteasome subunit beta (Trypanosoma cruzi) (UniProt O96673); assay: Trypanosoma cruzi proteasome chymotrypsin-like activity (TcProtChymo) assay.; also: in the data most compounds retested in dose-response had high values; assay type: functional; details: 9.37 µM
T3 sequence (whole entry): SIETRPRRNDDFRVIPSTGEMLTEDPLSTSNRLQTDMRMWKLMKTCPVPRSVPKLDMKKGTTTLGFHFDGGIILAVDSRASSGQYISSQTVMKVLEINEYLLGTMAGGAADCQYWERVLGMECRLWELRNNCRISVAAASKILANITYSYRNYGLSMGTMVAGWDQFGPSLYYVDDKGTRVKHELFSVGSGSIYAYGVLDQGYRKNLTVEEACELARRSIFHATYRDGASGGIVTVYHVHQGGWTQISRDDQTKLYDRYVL

[8] = species: Homo sapiens; assay: To identify inhibition of the IFN signalling (Jak-Stat) pathway via expression of an eGFP reporter gene under the control of an IFN-stimulated response element (ISRE) containing MxA promoter.; assay type: functional; details: 30 µM
[9] = target: T4, Tyrosyl-tRNA synthetase, putative (Trypanosoma cruzi (strain CL Brener)) (UniProt Q4DSP6); assay: Trypanosoma cruzi tyrosyl tRNA synthetase (TcYRS) _High Tyrosine SOP; assay type: functional; details: 30 µM; also: in the data most compounds retested in dose-response had high values
T4 sequence (whole entry): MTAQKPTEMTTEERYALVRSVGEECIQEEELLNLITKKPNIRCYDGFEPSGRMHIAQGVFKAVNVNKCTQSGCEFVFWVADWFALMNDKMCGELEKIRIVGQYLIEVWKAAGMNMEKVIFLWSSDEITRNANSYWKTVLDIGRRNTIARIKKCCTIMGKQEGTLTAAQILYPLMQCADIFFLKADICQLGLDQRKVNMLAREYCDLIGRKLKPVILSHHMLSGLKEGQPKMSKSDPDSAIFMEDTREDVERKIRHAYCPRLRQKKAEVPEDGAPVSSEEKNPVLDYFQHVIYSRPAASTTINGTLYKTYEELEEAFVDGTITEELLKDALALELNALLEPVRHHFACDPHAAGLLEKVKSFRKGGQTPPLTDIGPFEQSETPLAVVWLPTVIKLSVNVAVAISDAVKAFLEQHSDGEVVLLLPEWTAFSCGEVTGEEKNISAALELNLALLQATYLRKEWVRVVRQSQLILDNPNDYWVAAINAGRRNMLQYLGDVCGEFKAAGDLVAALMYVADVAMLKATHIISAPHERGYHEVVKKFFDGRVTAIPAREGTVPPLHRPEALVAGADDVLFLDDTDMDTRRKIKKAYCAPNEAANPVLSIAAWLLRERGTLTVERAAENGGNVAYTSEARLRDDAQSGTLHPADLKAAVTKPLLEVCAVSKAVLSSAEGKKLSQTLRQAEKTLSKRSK

[10] = target: T4, Tyrosyl-tRNA synthetase, putative (Trypanosoma cruzi (strain CL Brener)); assay: Trypanosoma cruzi tyrosyl tRNA synthetase (TcYRS) SOP; assay type: functional; details: 30 µM
[11] = target: Chromo domain-containing protein 1 (Saccharomyces cerevisiae (strain ATCC 204508 / S288c) (Baker's yeast)) (UniProt P32657); assay: ScCHD-1 Enzyme Inhibition Assay; assay type: functional; details: 30 µM; also: in the data most compounds retested in dose-response had high values
Sequence of Chromo domain-containing protein 1 (Saccharomyces cerevisiae (strain ATCC 204508 / S288c) (Baker's yeast)) (P32657 whole entry, the tested form may be a part): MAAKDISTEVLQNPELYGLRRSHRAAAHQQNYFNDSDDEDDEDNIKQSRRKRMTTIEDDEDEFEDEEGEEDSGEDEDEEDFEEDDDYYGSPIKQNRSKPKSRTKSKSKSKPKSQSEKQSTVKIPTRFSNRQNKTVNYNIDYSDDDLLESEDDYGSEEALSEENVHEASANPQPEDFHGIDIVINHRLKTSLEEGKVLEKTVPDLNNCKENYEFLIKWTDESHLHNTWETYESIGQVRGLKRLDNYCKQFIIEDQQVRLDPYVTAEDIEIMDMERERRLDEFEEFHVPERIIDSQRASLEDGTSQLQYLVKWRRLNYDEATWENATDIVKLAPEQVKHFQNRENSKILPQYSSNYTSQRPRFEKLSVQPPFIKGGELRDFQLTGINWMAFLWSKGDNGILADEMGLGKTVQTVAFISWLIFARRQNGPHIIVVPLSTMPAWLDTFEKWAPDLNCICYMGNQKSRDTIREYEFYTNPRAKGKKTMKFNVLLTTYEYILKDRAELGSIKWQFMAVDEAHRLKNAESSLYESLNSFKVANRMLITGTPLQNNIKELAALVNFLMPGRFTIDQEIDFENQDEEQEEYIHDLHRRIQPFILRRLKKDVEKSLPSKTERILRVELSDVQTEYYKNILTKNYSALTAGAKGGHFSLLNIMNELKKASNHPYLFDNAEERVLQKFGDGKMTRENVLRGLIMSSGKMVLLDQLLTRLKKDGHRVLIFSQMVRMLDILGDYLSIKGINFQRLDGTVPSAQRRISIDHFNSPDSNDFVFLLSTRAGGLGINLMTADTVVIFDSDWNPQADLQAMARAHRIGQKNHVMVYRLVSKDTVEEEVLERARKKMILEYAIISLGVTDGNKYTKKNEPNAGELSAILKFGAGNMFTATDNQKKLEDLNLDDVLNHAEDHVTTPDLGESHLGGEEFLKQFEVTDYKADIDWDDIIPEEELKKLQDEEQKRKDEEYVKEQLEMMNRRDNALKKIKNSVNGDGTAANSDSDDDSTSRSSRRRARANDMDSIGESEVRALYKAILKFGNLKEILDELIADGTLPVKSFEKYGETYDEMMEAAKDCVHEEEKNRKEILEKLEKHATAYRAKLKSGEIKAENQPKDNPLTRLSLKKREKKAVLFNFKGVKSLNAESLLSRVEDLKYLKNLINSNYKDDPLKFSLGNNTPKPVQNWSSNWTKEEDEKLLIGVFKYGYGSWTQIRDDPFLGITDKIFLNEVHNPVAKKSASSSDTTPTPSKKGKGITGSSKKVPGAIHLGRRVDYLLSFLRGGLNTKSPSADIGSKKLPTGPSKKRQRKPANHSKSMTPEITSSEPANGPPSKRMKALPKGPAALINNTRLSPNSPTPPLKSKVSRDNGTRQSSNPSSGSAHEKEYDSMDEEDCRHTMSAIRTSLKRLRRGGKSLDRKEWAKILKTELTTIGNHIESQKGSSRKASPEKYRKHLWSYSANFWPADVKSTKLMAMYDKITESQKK

Sequence of Protein translocase subunit SecA (Escherichia coli (strain K12)) (P10408 whole entry): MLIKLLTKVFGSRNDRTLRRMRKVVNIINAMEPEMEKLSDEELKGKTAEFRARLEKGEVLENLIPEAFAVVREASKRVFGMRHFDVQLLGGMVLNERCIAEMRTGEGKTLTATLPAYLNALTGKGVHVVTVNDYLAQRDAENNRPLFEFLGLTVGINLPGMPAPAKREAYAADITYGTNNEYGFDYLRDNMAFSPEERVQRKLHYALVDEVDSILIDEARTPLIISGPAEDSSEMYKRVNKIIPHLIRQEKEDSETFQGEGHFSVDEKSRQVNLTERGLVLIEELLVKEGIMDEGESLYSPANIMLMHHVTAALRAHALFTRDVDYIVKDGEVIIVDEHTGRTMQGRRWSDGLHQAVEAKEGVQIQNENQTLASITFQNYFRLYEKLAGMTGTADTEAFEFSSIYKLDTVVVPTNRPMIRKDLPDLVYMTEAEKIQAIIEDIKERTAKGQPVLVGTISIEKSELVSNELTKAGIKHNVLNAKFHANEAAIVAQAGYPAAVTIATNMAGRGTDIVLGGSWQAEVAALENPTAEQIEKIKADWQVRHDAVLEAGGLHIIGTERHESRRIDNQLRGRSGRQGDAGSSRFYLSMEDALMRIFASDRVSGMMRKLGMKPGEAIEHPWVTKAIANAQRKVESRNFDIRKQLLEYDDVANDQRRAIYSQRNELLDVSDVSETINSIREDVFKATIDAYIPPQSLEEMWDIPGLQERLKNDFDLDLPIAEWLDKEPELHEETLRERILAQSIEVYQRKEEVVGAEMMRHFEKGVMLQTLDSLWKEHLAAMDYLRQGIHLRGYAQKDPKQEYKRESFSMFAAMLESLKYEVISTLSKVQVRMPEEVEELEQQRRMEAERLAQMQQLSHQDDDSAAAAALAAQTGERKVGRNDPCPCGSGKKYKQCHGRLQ

Structure (SMILES)	Percent Effect [1]	Percent Effect [2]	Percent Effect [3]	Percent Effect [4]	Percent Effect [5]	Percent Effect [6]	Percent Effect [7]	Percent Effect [8]	Percent Effect [9]	Percent Effect [10]	Percent Effect [11]
CCOc1cc(C(=O)N2CCCC(n3cncn3)C2)ccc1C (stereo not given)	2.65%	-8.11%	0.403%	-1.22%	-1.21%	1.66%	-7.18%	4.36%	0.99%	1.22%	11.6%
CN(CCO)Cc1nnc(C2CCN(C(=O)c3cccnc3)CC2)n1C	-3.37%	16%	-6.42%	14.9%	5.75%	4.69%	6.97%	4.06%	6.01%	16.1%	-7.14%
Cc1[nH]ncc1CCCNC(=O)Nc1ccc(C#N)cc1	-1.53%	5.41%	8.53%	1.92%	3.28%	2.38%	7.41%	15.2%	7.94%	9.76%	-1.92%
Cn1ncc2c(N3CCN(C(N)=O)CC3)nc(C3CCCC3)nc21	-1.31%	1.39%	27.7%	-4.81%	-7.29%	0.883%	18.4%	25.9%	1.05%	-7.69%	-4.35%
Cc1cnn(CC2CCCN2CCc2nc3ccccc3c(=O)[nH]2)c1 (stereo not given)	-3.81%	10.1%	-7.83%	11.2%	6.89%	4.56%	-1.06%	15.8%	3.45%	16.5%	-5.27%
OC(CN1CCN(Cc2ccc(F)cc2)CC1)C1CC1 (stereo not given)	-4.82%	8.22%	-8.34%	-6.79%	0.392%	1.82%	4.61%	2.15%	6.45%	20%	-4.22%
CCOCCCn1c(NC(=O)c2ccc(C)nc2)nc2ccccc21	-10.1%	7.79%	10.5%	3.52%	2.25%	0%	4.56%	-7.49%	4.85%	14.6%	0.139%
C[C@@H]1CN(C2(C(=O)N3CCOCC3)Cc3ccccc3C2)C[C@H](C)O1	-4.17%	-37.5%	-3.25%	0.729%	0.875%	1.77%	8.6%	-18.6%	5.26%	7.69%	-3.31%
Cn1ccnc1COc1ccc(CN2CCN(CCO)CC2)cc1	-4.05%	20.8%	-12.5%	-0.317%	-3.18%	-3.2%	5.07%	29.4%	10.7%	2.44%	-9.14%
Cn1cnc2c1C(COCC1CC1)CN(Cc1ccsc1)C2 (stereo not given)	-1.29%	13%	3.5%	-4.76%	-1.68%	7.1%	20.2%	6.71%	6.35%	11.5%	-6.29%
CC(C)c1ccc(-c2nnn(CCNS(C)(=O)=O)n2)cc1	-4.75%	2.74%	0.921%	2.29%	4.96%	-2%	4.71%	-14%	-4.17%	8.64%	-0.501%
Cn1cc(C2CCCN2Cc2csc(-c3ccsc3)n2)cn1 (stereo not given)	-1.56%	-2.53%	-11.2%	3.12%	-7.46%	0.76%	3.36%	8.82%	-24.1%	3.8%	-2%
CC(C)CN1CCC2(C=C(C(=O)N3CCCC3)c3ccccc32)CC1	-2.44%	0%	-1.76%	3.68%	-6.76%	-56.8%	7.35%	1.33%	5.21%	10%	-7.39%
CCc1nnc2n1CCN(CC(=O)Nc1cc(C(C)(C)C)nn1C)C2	-1.62%	5.26%	1.91%	0.565%	-3.38%	4.6%	2.17%	2.83%	3.43%	9.76%	2.88%
CS(=O)(=O)NCc1nnc2n1CCN(Cc1cccs1)C2	-3.62%	2.7%	7.63%	-1.91%	0.684%	-3.5%	13.5%	6.95%	5.41%	12.8%	3.73%
Cn1ccc(NC(=O)Cc2cccc(F)c2)n1	-2.82%	5.41%	2.46%	-6.52%	3.71%	-3.33%	12.3%	15%	12.9%	13.4%	113%
CC(C)N1CCC(Cc2cnc(-c3cccc(C(=O)O)c3)cn2)C1 (stereo not given)	-3.78%	1.35%	12.1%	1.95%	1.19%	1.62%	-3.59%	7.71%	0%	9.09%	5.67%
CN(C)C(=O)N1Cc2nnn(C)c2C(COCC2CC2)C1 (stereo not given)	1.21%	-21.9%	-4.36%	0.0741%	4.96%	2%	6.76%	-7.39%	2.08%	6.17%	-1.7%
N#Cc1ccc(OCCOc2ccccc2C(=O)N2CCOCC2)cc1	-0.304%	7.79%	-1.44%	10.7%	1.28%	-11%	12.8%	-19.7%	4.3%	13.6%	-2.37%
CCN(Cc1ccc2c(c1)OCCO2)C(=O)NC(C)Cn1ccnc1 (stereo not given)	-0.244%	23.4%	-1.99%	-9.3%	-9.74%	3.56%	10.8%	19.8%	3.88%	9.76%	-7.71%

From ChEMBL document CHEMBL3988442, “University of Dundee, Small-Polar-MMV Screening Library” (2021)
